Structures are written as SMILES.

A short description of this test: inhibitors of PAF-induced NFkB signaling in CF airway cells, dose response, cell-based, uHTS hits, panel, cytotoxicity readout (AID 624344). As to conditions: CF bronchial epithelial cells, PAF-induced NFkB reporter inhibition, with PAF, run 1; at 79 µM (top of the series) unless noted.
Consider `Nc1nc(N)nc(-c2ccc(Cl)c(Cl)c2)n1`, for which the inhibition (in general, the drop in the measured response relative to a control, in per cent) turned out to be 116%.

As for `Cc1cccc(CS(=O)(=O)c2ncc(Cl)c(C(=O)NCc3ccccc3)n2)c1`, the inhibition was found to be 92.1%. Regarding `Cc1ccc(C(C(=O)NCc2ccccc2)N(Cc2cccs2)C(=O)c2ccc3c(c2)OCCO3)cc1` (stereo not given), the inhibition worked out at 106%. With `Cc1ccc(S(=O)(=O)Nc2cccc3cccnc23)c([N+](=O)[O-])c1` the figure was 101% [at 39.5 µM]; with `c1csc(Cc2nn3c(-c4ccncc4)nnc3s2)c1`, 115%. With `COc1ccc(/C=N/Nc2nc(-c3cccnc3)nc3ccccc23)cc1OC` the figure was 108%; with `COc1ccc2cc3c(N)nn(C(=O)Cc4ccccc4OC)c3nc2c1`, 106%. Under `CC(=O)c1ccc(-c2cnc3c(NC=O)cc(-c4ccc(C(=O)NC5CC5)cc4)cn23)cc1` stands 99.5%; under `CC(=O)c1c(O)cc2c3c1OC(C)(C)C1CCC(C)(CC31)O2` (stereo not given), 111%.

For `COc1ccccc1/C=C/C(=O)c1c2c(c(C)[nH]c1=O)CCCC2`, the inhibition is 110%.

As to `Cc1cccc(NC(=O)c2nc[nH]c2C(=O)NCCCNC(=O)c2[nH]cnc2C(=O)Nc2cccc(C)c2)c1`, the inhibition was determined as 97.6%. With `O=S(=O)(Nc1nc2ccccc2nc1N1CCN(c2ccccc2F)CC1)c1ccc(Cl)cc1` the figure was 96.7%. Under `COc1cccc(-c2ccc3ncnc(NCc4ccc5c(c4)OCO5)c3c2)c1` stands 97.6%; under `COc1ccc(NC(=O)Nc2nnc(-c3ccncc3)s2)cc1`, 67.9%. Under `Cc1ccc2occ(/C=N/NC(=O)c3ccccc3Br)c(=O)c2c1` stands 94.7%; under `O=C(NCCN1CCN(c2ccccc2)CC1)c1cccc(Br)c1`, 113%; under `COc1ccc(-c2cnc3c(NC=O)cc(-c4ccccc4OC)cn23)cc1OC`, 93.5%. Consider `Oc1ccc(Nc2ncnc3scc(-c4ccccc4)c23)cc1`, for which the inhibition worked out at 56%. As to `Cc1c(NC(=O)c2cc(-c3cccs3)nc3ccccc23)c(=O)n(-c2ccccc2)n1C`, the inhibition was determined as 112%. With `O=C(CC12CC3CC(CC(C3)C1)C2)Nc1nncs1` the figure was 105%. As for `COc1ccc(OC)c(-c2nnc3n2N=C(c2ccc(OC)c(OC4CCCC4)c2)CS3)c1`, the inhibition worked out at 103%. With `COc1ccc2cc3c(N)nn(C(=O)c4ccc(F)cc4)c3nc2c1` the figure was 90%. With `CCC(=NCCc1c(C)[nH]c2ccc(C)cc12)C1=C(O)CC(c2ccccc2)CC1=O` (stereo not given) the figure was 82.1%; with `O=C(CCS(=O)(=O)c1ccccc1)N(CCCN1CCOCC1)c1nc2c(F)cccc2s1`, 97.5%; with `CC(=O)Oc1c(Cl)cc(N(C(C)=O)S(=O)(=O)c2ccccc2)c2ccccc12`, 89.7%. With `c1ccc2c(c1)Nc1ccncc1S2` the figure was 114%; with `COc1cccc(-c2ccc3ncnc(NCc4cc(C)cs4)c3c2)c1`, 106%; with `O=[N+]([O-])c1cc([N+](=O)[O-])c2oc(-c3ccccc3)c(Br)c2c1O`, 112%. As for `CC(NC(=O)OCc1ccccc1)C(=O)Oc1cc2oc(=O)cc(-c3ccccc3)c2cc1Cl` (stereo not given), the inhibition was determined as 103%. On to `Fc1cccc(Cl)c1/C=N/Nc1c(Cl)cncc1Cl`, for which the inhibition came out at 101%. With `Cc1c(Cl)cccc1NC(=O)CSc1nc2ncc(Cl)cc2[nH]1` the figure was 98.5% [at 19.8 µM]; with `COc1ccc2c(c1)c(C(C)=O)c(C)n2-c1ccc(C(C)=O)cc1`, 89.8%. Under `C=C1C(=O)O[C@H]2C[C@H]1[C@@H](OC(C)=O)C/C(C)=C/CC/C(C)=C\CC[C@]2(C)O` stands 107%; under `Nc1nccc(SCc2ccc(Cl)cc2Cl)n1`, 72.7%; under `CC(=O)c1ccc(NC(=O)Nc2ccc3c(c2)N(C)C(=O)CS3)cc1`, 98.3%. `COc1ccc(-c2cc(=O)oc3cc(OC(=O)C4CCCCC4)c(Cl)cc23)cc1`: the inhibition came to 117%. With `COc1ccc(-c2[nH]ncc2-c2ccc3c(c2)OCCO3)c(O)c1` the figure was 107%.

In the case of `CCCCCc1cc(O)c2c(C)cc(=O)oc2c1`, the inhibition came out at 112%. Under `CCCCCCCCCc1nc2sc3c(c2c(=O)n1NC(=O)c1ccc([N+](=O)[O-])cc1)CC(C)(C)OC3` stands 80.5%. Under `CCNC(=O)C1(C)CCCN(Cc2ccc(-c3ccccc3)o2)C1` (stereo not given) stands 94%.

The values above are taken from PubChem BioAssay.
